Read-outs that look alike come from different tables or passages of the source. Out of some 3,300 compounds screened, about 95 (3%) showed an effect of 50% or more. The entries come from a sample that favours strong results as a whole.
System: HCoV-229E
Set-up: species or system Huh-7; HTS, protection from HCoV-229E induced cell death, luminescent cell viability (CellCounting-Lite 2.0), inhibition rate
Settings: 24 h post infection, 1 h compound pre-incubation, 10 µM, inhibitor

Question: COc1cc(O[C@@H]2O[C@H](CO[C@@H]3O[C@H](CO)[C@@H](O)[C@H](O)[C@H]3O)[C@@H](O)[C@H](O)[C@H]2O)c2c(O)c3c(=O)cc(C)oc3cc2c1 [Rubrofusarin gentiobioside] was tested. Which “229E Inhibition rate” value did it give?
Answer: 20.7%

Question: COc1cccc(CCC(=O)O)c1 [3-(3-Methoxyphenyl)propionic acid] was tested. Which “229E Inhibition rate” value did it give?
Answer: 21.4%

Question: O=CC[C@H](O)[C@H](O)CO [Thyminose] was tested. Which “229E Inhibition rate” value did it give?
Answer: 3.9%

Question: How did the “229E Inhibition rate” value turn out when C=C[C@H]1[C@H](O[C@@H]2O[C@H](CO)[C@@H](O)[C@H](O)[C@H]2O)OC=C(C(=O)OC)[C@H]1CC(=O)O [Secoxyloganin] was run?
Answer: 44.3%

Question: How did the “229E Inhibition rate” value turn out when CC(C)CCC[C@@H](C)[C@H]1CC[C@H]2[C@@H]3CC=C4C[C@@H](O)CC[C@]4(C)[C@H]3CC[C@]12C [Cholesterol] was run?
Answer: 13.1%

Question: For C[C@H](CCCC(C)(C)O)[C@H]1CC[C@H]2[C@@H]3CC=C4C[C@@H](O)CC[C@]4(C)[C@H]3CC[C@]12C [25-Hydroxycholesterol], which “229E Inhibition rate” value is on record?
Answer: 3.1%

Question: How did the “229E Inhibition rate” value turn out when CC(C)CCC[C@](C)(O)[C@H]1CC[C@H]2[C@@H]3CC=C4C[C@@H](O)CC[C@]4(C)[C@H]3CC[C@@]21C [20(S)-Hydroxycholesterol] was run?
Answer: 57%

Question: For Nc1ncnc(N[C@@H]2O[C@H](CO)[C@@H](O)[C@H]2O)c1[N+](=O)[O-] [Clitocine], which “229E Inhibition rate” value is on record?
Answer: 17.5%

Question: For CC(C)=CCc1c(O[C@@H]2O[C@H](CO)[C@@H](O)[C@H](O)[C@H]2O)cc(O)c2c(=O)c(O[C@@H]3O[C@@H](C)[C@H](O)[C@@H](O)[C@H]3O)c(-c3ccc(O)cc3)oc12 [Epimedoside A], which “229E Inhibition rate” value is on record?
Answer: 15.1%

Question: How did the “229E Inhibition rate” value (229E Inhibition rate, 24 h) turn out when COc1cc2c(cc1OC)[C@@H](Cc1ccc(O)c(Oc3cc4c(cc3OC)CCN(C)[C@@H]4Cc3ccc(O)cc3)c1)N(C)CC2 [Liensinine (Diperchlorate)] was run?
Answer: 57.2%

Question: COc1cc2c(cc1OC)[C@@H](Cc1ccc(O)c(Oc3cc4c(cc3OC)CCN(C)[C@@H]4Cc3ccc(O)cc3)c1)N(C)CC2 [Liensinine] was tested. Which “229E Inhibition rate” value (229E Inhibition rate, 24 h) did it give?
Answer: 44.3%

Question: COc1cc2c(cc1OC)[C@@H](Cc1ccc(O)c(Oc3cc4c(cc3OC)CCN(C)[C@@H]4Cc3ccc(O)cc3)c1)N(C)CC2 [Liensinine (perchlorate)] was tested. Which “229E Inhibition rate” value (229E Inhibition rate, 24 h) did it give?
Answer: 8.8%

Question: With CC[C@]1(O)C[C@@H]2CN(CCc3c([nH]c4ccccc34)[C@@](C(=O)OC)(c3cc4c(cc3OC)N(C)[C@H]3[C@@](O)(C(=O)OC)[C@H](OC(C)=O)[C@]5(CC)C=CCN6CC[C@]43[C@@H]65)C2)C1 [Vinblastine (sulfate)] as the compound, how does the “229E Inhibition rate” value read?
Answer: 30.6%

Question: CC[C@H]1C[C@@H]2CN3CCc4c([nH]c5ccccc45)[C@](C(=O)OC)(C2)[C@H]13 [Coronaridine] was tested. Which “229E Inhibition rate” value did it give?
Answer: 41.8%

Question: How did the “229E Inhibition rate” value turn out when CCC1=C[C@@H]2CN3CCc4c([nH]c5ccccc45)[C@@](C(=O)OC)(C2)[C@@H]13 [Catharanthine] was run?
Answer: 54.2%
